M1 PAM parental: counter-screen for M1 PAMs: effect in parental CHO-K1 cells; activation, % at 3 µM; ATP EC20, Fluo-8 calcium fluorescence; 0% at ATP EC20, 100% at ATP max; actives 0.02% (n = 360,000);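 active = activation above the run cutoff, the mean activation of all test compounds plus 3 SD, cut at about 40% in these data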;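 note: peak over basal fluorescence ratio in a 140 s read after ATP addition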
M1 ag: agonists of human M1 muscarinic receptor; P11229; activation, % at 3 µM; CHO-K1 hM1, Fluo-8 calcium fluorescence, agonist mode; 0% DMSO, 100% acetylcholine EC100; actives 0.33% (n = 360,000); AID 588814;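 active = activation above the run's mean compound activation plus 3 SD, cut at about 16% in these data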;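 note: peak over basal fluorescence ratio within a 140 s kinetic read after compound addition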
Target sequence (P11229 whole entry, looked up): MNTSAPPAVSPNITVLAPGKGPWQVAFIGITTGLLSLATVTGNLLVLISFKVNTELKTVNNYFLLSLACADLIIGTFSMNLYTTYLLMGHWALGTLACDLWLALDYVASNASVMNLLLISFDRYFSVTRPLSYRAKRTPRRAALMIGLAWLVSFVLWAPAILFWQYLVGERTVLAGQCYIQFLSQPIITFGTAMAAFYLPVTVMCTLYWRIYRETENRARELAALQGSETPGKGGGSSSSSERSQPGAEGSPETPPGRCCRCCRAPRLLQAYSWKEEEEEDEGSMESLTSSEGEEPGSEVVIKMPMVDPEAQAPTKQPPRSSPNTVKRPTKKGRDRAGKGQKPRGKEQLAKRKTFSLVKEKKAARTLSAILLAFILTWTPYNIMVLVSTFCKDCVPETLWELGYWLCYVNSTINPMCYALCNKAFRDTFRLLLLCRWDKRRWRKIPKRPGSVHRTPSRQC
CHRM1 antagonist: blocks human M1 muscarinic receptor; P11229; CHO-K1 hM1, Fluo-8 calcium fluorescence, ACh EC80 antagonist; inhibition, % at 3 µM; actives 1.3% (n = 360,000);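 active = percent inhibition above its own plate's cutoff, namely the mean of that plate's compound wells plus 3 SD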;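 note: peak over basal fluorescence ratio during 140 s after agonist addition; 0% = ACh EC80 plus DMSO and 100% = DMSO alone without agonist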
CHO-K1 Ca antag: M1 antagonist counterscreen hit in parental CHO-K1 cells; actives 0.6% (n = 360,000); ATP-induced calcium, Fluo-8 fluorescence; AID 602250; inhibition, % at 3 µM;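 active = inhibition above a per-plate cutoff, the plate's mean sample inhibition plus 3 SD, cut at about 24% in these data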;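 note: 0% = DMSO plus EC80 ATP and 100% = DMSO alone without ATP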
M1 ag parental: nonselective activator or artifact in parental CHO-K1 cells | actives 0.48% (n = 360,000) | Fluo-8 calcium fluorescence; scaled to maximal ATP response, vehicle zero | activation, % at 3 µM | AID 602248; in the data active = activation above about 15%;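 note: untransfected CHO-K1 host cells lacking M1 receptor as counterscreen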
M1 PAM: potentiates human M1 receptor response to acetylcholine | P11229 | CHO-K1 hM1, Fluo-8 calcium fluorescence, ACh EC20; 0% = ACh EC20, 100% = maximal ACh | activation, % at 3 µM | actives 0.088% (n = 360,000); in the data active = activation above about 19%, passing the limit was not always enough
Starred values were filed as active, the others as inactive. Sampled rows, rich in hits. Any-hit rate of the full collection: about 2.4%.

COc1ccc(N2C(=O)[C@@H]3[C@H](C2=O)[C@H]2c4ccccc4C=CN2[C@@H]3C(=O)Nc2ccccc2)cc1 was read as M1 PAM parental 11, M1 ag 50*, CHRM1 antagonist 10, CHO-K1 Ca antag -1, M1 ag parental 1 and M1 PAM -8.
Screening O=C(NNC(=O)c1ccc(-c2ccccc2)cc1)Nc1ccc(F)cc1F returned M1 PAM parental -3, M1 ag -3, CHRM1 antagonist -6, CHO-K1 Ca antag -5, M1 ag parental 0 and M1 PAM 6.
For CCc1cccc(NC(=O)c2ccc(Cn3nc(C)cc3C)o2)c1 the results were M1 PAM parental -12, M1 ag -9, CHRM1 antagonist -12, CHO-K1 Ca antag 24*, M1 ag parental 0 and M1 PAM 8.
For CN1C(=O)C(CC#N)(C2(CC#N)C(=O)N(C)c3ccccc32)c2ccccc21 (stereo unspecified) the results were M1 PAM parental 11, M1 ag -2, CHRM1 antagonist -4, CHO-K1 Ca antag -3, M1 ag parental 0 and M1 PAM 0.
Cc1ccc(NC(=O)Nc2ccc(F)c(Cl)c2)cc1 was read as M1 PAM parental -11, M1 ag 5, CHRM1 antagonist 36*, CHO-K1 Ca antag 21, M1 ag parental 14 and M1 PAM -15.
For Cc1ccc(-c2csc3nc(SCC(=O)Nc4ccc(Cl)c(C(=O)O)c4)[nH]c(=O)c23)cc1 the results were M1 PAM parental 10, M1 ag 2, CHRM1 antagonist -13, CHO-K1 Ca antag -17, M1 ag parental 0 and M1 PAM 9.
For Cc1ccc2c(c1)C1(SC(C)C(=O)N1c1ccc(Cl)cc1)C(=O)N2 (stereo unspecified) the results were M1 PAM parental 12, M1 ag -12, CHRM1 antagonist 25, CHO-K1 Ca antag 0, M1 ag parental 2 and M1 PAM -26.
For Cc1ccccc1C(=O)N1CCN(c2ccc(NC(=S)NC(=O)c3ccco3)cc2)CC1 the results were M1 PAM parental 2, M1 ag 12, CHRM1 antagonist 15, CHO-K1 Ca antag 6, M1 ag parental 15* and M1 PAM -9.
CC(C)C(O)(C#CCN1CCCCCC1)c1ccccc1 (stereo unspecified) was read as M1 PAM parental 19, M1 ag -14, CHRM1 antagonist 87*, CHO-K1 Ca antag -3, M1 ag parental 1 and M1 PAM -33.
Screening CCOC(=O)c1cc2sccc2n1CC(=O)OC(C)C returned M1 PAM parental -10, M1 ag -4, CHRM1 antagonist -50, CHO-K1 Ca antag -27, M1 ag parental -1 and M1 PAM 19*.
`CCC1CCCCN1CCNC(=O)C1CCN(S(=O)(=O)c2cccc3nsnc23)CC1` (stereo unspecified) gave M1 PAM parental 14, M1 ag -6, CHRM1 antagonist 52*, CHO-K1 Ca antag -12, M1 ag parental 0 and M1 PAM -21.
CC(C)N(C(=O)CSc1nc2ccccc2n1Cc1ccc(F)cc1)C(C)C was read as M1 PAM parental 1, M1 ag -3, CHRM1 antagonist 32*, CHO-K1 Ca antag 10, M1 ag parental 1 and M1 PAM -18.
For Cc1ccc(-n2c(O)c(C=NCc3ccccn3)c3ccccc3c2=O)cc1 the results were M1 PAM parental 8, M1 ag -8, CHRM1 antagonist 2, CHO-K1 Ca antag 4, M1 ag parental 0 and M1 PAM 5.
For COc1ccc(C2CC(=O)c3c(O)cc(O)cc3O2)cc1O (stereo unspecified) the results were M1 PAM parental -13, M1 ag -2, CHRM1 antagonist 28*, CHO-K1 Ca antag 14, M1 ag parental 1 and M1 PAM -18.
`COc1ccc(NC(=O)CN2CCN(c3ccccc3)CC2)cc1` gave M1 PAM parental 3, M1 ag -5, CHRM1 antagonist 2, CHO-K1 Ca antag 5, M1 ag parental 0 and M1 PAM 8.
Screening Cc1sc2ncnc(NCC(O)c3ccc([N+](=O)[O-])cc3)c2c1C (stereo unspecified) returned M1 PAM parental 0, M1 ag 0, CHRM1 antagonist 34*, CHO-K1 Ca antag 27*, M1 ag parental 18* and M1 PAM -20.
For O=C1N(c2ccccc2)C[C@@H]2C[C@@H](c3cccc4c3OCO4)N3CCC[C@@]123 the results were M1 PAM parental 4, M1 ag -12, CHRM1 antagonist 49*, CHO-K1 Ca antag -8, M1 ag parental 1 and M1 PAM -30.
`CCOc1ccc(NS(=O)(=O)c2ccc(C(=O)N3CCC3)cc2)cc1` gave M1 PAM parental 7, M1 ag 2, CHRM1 antagonist 5, CHO-K1 Ca antag -8, M1 ag parental 7 and M1 PAM 2.
Screening CC(=O)Nc1oc(-c2cccc3ccccc23)nc1C#N returned M1 PAM parental 12, M1 ag -1, CHRM1 antagonist 0, CHO-K1 Ca antag -12, M1 ag parental 2 and M1 PAM 3.
Screening O=c1[nH]c(=S)[nH]c2nccnc12 returned M1 PAM parental -13, M1 ag -1, CHRM1 antagonist -3, CHO-K1 Ca antag 7, M1 ag parental 0 and M1 PAM 2.
O=C(Nc1nnc(SCc2ccc(Cl)cc2)s1)C1CCCO1 (stereo unspecified) was read as M1 PAM parental -9, M1 ag -2, CHRM1 antagonist 3, CHO-K1 Ca antag 31*, M1 ag parental 0 and M1 PAM -2.
`COCCN(C(=O)c1oc2ccccc2c1COC)c1c(N)n(CC(C)C)c(=O)[nH]c1=O` gave M1 PAM parental 7, M1 ag -2, CHRM1 antagonist -4, CHO-K1 Ca antag -11, M1 ag parental 0 and M1 PAM 8.
COC(=O)c1ccc(CNC(=O)CCNC(=O)c2ccco2)cc1 was read as M1 PAM parental 3, M1 ag -1, CHRM1 antagonist 1, CHO-K1 Ca antag -8, M1 ag parental 3 and M1 PAM 5.
For COCC1CCCCN1C(=O)c1cc(COc2ccc3ncccc3c2)on1 (stereo unspecified) the results were M1 PAM parental -24, M1 ag 6, CHRM1 antagonist 55*, CHO-K1 Ca antag 33*, M1 ag parental 20* and M1 PAM -16.
For CCCCCCCCNc1ncnc2ccccc12 the results were M1 PAM parental -6, M1 ag -2, CHRM1 antagonist 29*, CHO-K1 Ca antag 39*, M1 ag parental 11 and M1 PAM -11.

Assay outcomes as filed in PubChem.
